Here are results for 40 sequences from the supplement of paper PMC10338343.

± gives the standard deviation.

The assay concerns MILI (PIWIL2) piRISC loaded with piRNA #1 (26 nt). The experiment in a line: pre-steady-state target cleavage rate (min^-1); guide: piRNA #1 5'p-UGAGGUAGUAGGUUGUAUAGUAUCCA; MIWI and MILI are mouse PIWI proteins and EfPiwi is from a freshwater sponge; tags in brackets are library labels; higher = faster piRNA-guided slicing of the target. The settings on record: auxiliary factor: 500 nM mouse GTSF1. Summed up: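 Sequencing of uncleaved targets, normalised to depth and to weakly complementary targets, was the readout of this Cleave-'n-Seq assay. A transcribed, DNA-blocked target RNA library (0.1 nM) was mixed with 1 nM active affinity-purified piRISC carrying one synthetic guide, with or without 500 nM GTSF1 partner protein, in HEPES–potassium acetate buffer at 33 °C for 0–8 or 0–960 min. Three trials were pooled, k3 was capped at 0.0001 min^-1, and a burst-and-steady-state fit gave the pre-steady-state cleavage rate.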
For GGAGACCAUACUAUACAACCUACUACCCUCA, the “pre-steady-state target cleavage rate” value was 0.22 ± 0.024.

For the sequence GGAGACCUAACUAUACAUCCUACUUCCUCA, the “pre-steady-state target cleavage rate” value amounted to 0.14 ± 0.044. The same measure for GGAGACCUAUGAUUACAACCUAUCUACCUCA: 0.00755 ± 0.003. As for GGAGACCUUACUAUACAACCUACAAGCUCA, the figure is 0.103 ± 0.03. GGAGACCUAUCUAUUCAACGUACUACCUCA: the “pre-steady-state target cleavage rate” value was 0.00945 ± 0.003. As for “GGAGACCUAUGAUAUGUUGGUACUACCUCA [g2:g10:cont:t1A]”, the figure is less than 0.0001; as for GGAGACCUAUGAUAAACAACCUACUACCUCA, 0.00811 ± 0.0029; as for GGAGACCUAUGUAUACAACCUACUACCUGCA, 0.0635 ± 0.011. As for GGAGACCUAUGUUAACAACCUACUACCUCA, the figure is 0.0234 ± 0.0048.

Take GGAGUGGAUACUAUUCAACCUACAACCUCA: the “pre-steady-state target cleavage rate” value amounted to 0.0706 ± 0.01. With GGAGACCAUUGUAUACAACCUACUACCUCA, the “pre-steady-state target cleavage rate” value was 0.0325 ± 0.0067. As for GGAGACCUAUGAAUACAACCUAUUACCUCA, the figure is 0.00604 ± 0.003. The same measure for GGAGACCUUACUAUACUACCUACUACCUGA: 0.105 ± 0.014; for GGAGACCUAUGAUUACAACGUACUACCUCA: 0.00443 ± 0.0016.

Consider GGAGACCUUACUAUACAACCUACUCACCUCA, for which the “pre-steady-state target cleavage rate” value amounted to 0.17 ± 0.018.

With GGAGAGGAUUCUAUACAACGUACUACCUCA, the “pre-steady-state target cleavage rate” value was 0.028 ± 0.0028. With GGAGACCUUUCUAUACAAGCUACUACCUCA, the “pre-steady-state target cleavage rate” value was 0.159 ± 0.012. The same measure for GGAGUGGAUACUAUACAACCAAGUACCUCA: 0.00277 ± 0.0018; for GGAGACCUAUGUAUACAUCCUACUACGUCA: 0.0275 ± 0.0061; for GGAGACCUAUCAAUACAACCUACUAGCUCA: 0.0299 ± 0.0076. As for GGAGACCUAUCUAAACAACGUACUACCUCA, the figure is 0.00647 ± 0.0027. As for GGAGACCUAUGAUAUGAACCUACUACGCUCA, the figure is less than 0.0001; as for GGAGACCUUACUAUACAUCCUUCUACCUCA, 0.0405 ± 0.0086. With GGAGACCUAUGUAUACAACCUACAACGUCA, the “pre-steady-state target cleavage rate” value came to 0.00278 ± 0.0027.

With GGAGACCUUAGUAUACAACCUUCUACCUCA, the “pre-steady-state target cleavage rate” value came out at 0.00489 ± 0.0033. The same measure for GGAGACCUUACUAUACAAGCUACUACCUCA: 0.225 ± 0.015; for GGAGACCUAUGAAUACAAUCUACUACCUCA: 0.00544 ± 0.0022; for GGAGACCUAUGUAUACAACCUACUACACUCA: 0.12 ± 0.018. The same measure for GGAGACCUAUGAAUACAACCUACUACACUCA: 0.00526 ± 0.0026. As for GGAGACCUAUCUAGACAACCUACUACCUCA, the “pre-steady-state target cleavage rate” value turned out to be 0.103 ± 0.016. The same measure for GGAGACCUAUGAUAUGACCUACUACCUCA: 0.0053 ± 0.0031; for GGAGACCUAUGAUAACAAGCUACUACCACA: 0.0117 ± 0.0047.

Regarding GGAGACCUAACUAUACAACCUACUACCGCA, the “pre-steady-state target cleavage rate” value was found to be 0.197 ± 0.038. Take GGAGACCUAUGUAUACAUCCUUCUACCUCA: the “pre-steady-state target cleavage rate” value is 0.00859 ± 0.0018. As for GGAGACCUAAGUAUACAACCUACUACGUCA, the figure is 0.0129 ± 0.0032; as for GGAGACCUUACUAUACAACCGUACUACCUCA, 0.00868 ± 0.0053; as for GGAGAGGAUACUAUACAACCUACUACGUGA, 0.0154 ± 0.004. As for GGAGACCUAUGAAUACAACCUAGCUACCUCA, the figure is 0.00489 ± 0.0025; as for GGAGACCUAUGAUUACAUCCUACUACGUCA, 0.00263 ± 0.0026; as for GGAGUGGAUUCUAAACAACCUACUACCUCA, 0.143 ± 0.0089.
